Results published in the antibiotic and cytotoxicity screens of Wong et al. (2023).
Hit rate of the full screen: of about 39,000 compounds, about 3,300 (8.5%) were called active. For the sample, actives were picked, then their nearest neighbours and some compounds at random.

system: HepG2; experiment: cytotoxicity call (relative viability < 0.9); conditions: 10 µM

Row | Structure (SMILES) | cytotoxicity call
1 | C[C@H]1CCCCO[C@H](CN(C)C(=O)C2CCCCC2)[C@@H](C)CN([C@@H](C)CO)C(=O)c2cc(NC(=O)Nc3ccc(C(F)(F)F)cc3)ccc2O1 | inactive
2 | O=C(CCc1ccc(O)cc1)c1c(O)c([C@@H]2O[C@H](CO)[C@@H](O)[C@H](O)[C@H]2O)c(O)c([C@@H]2O[C@H](CO)[C@@H](O)[C@H](O)[C@H]2O)c1O | inactive
3 | O=C(C[C@@H]1C[C@H]2c3cc(NC(=O)Nc4ccc(C(F)(F)F)cc4)ccc3O[C@H]2[C@@H](CO)O1)NC1CCCCC1 | inactive
4 | C[C@H]1CN([C@@H](C)CO)C(=O)c2cc(NS(=O)(=O)c3ccc(Cl)cc3)ccc2O[C@H]1CN(C)Cc1ccc(C(F)(F)F)cc1 | inactive
5 | Cc1noc(C)c1NC(=O)Nc1ccc2c(c1)C(=O)N([C@@H](C)CO)C[C@H](C)[C@H](CN(C)CC1CCCCC1)OCCCC[C@@H](C)O2 | inactive
6 | C[C@H](CO)N1C[C@H](C)[C@H](CN(C)Cc2ccc(Oc3ccccc3)cc2)Oc2ccc(NS(=O)(=O)c3ccccc3)cc2C1=O | inactive
7 | O=C(C[C@@H]1C[C@H]2c3cc(NC(=O)NC4CCCC4)ccc3O[C@H]2[C@@H](CO)O1)NCc1ccc2c(c1)OCO2 | inactive
8 | C[C@@H]1CN([C@@H](C)CO)C(=O)c2cc(NS(=O)(=O)c3ccccc3)ccc2O[C@@H](C)CCCCO[C@H]1CN(C)C(=O)Nc1ccc(C(F)(F)F)cc1 | inactive
9 | COc1ccc(CN(C)C[C@@H]2OCCCC[C@@H](C)Oc3ccc(NS(=O)(=O)c4ccc(OC)cc4)cc3C(=O)N([C@H](C)CO)C[C@H]2C)cc1 | inactive
10 | COc1ccc(S(=O)(=O)Nc2ccc3c(c2)C(=O)N([C@@H](C)CO)C[C@@H](C)[C@@H](CN(C)Cc2ccc4c(c2)OCO4)OCCCC[C@@H](C)O3)cc1 | inactive
11 | C[C@H]1CCCCO[C@@H](CN(C)C(=O)Nc2ccccc2)[C@@H](C)CN([C@@H](C)CO)C(=O)c2cc(NC(=O)Cc3ccccc3)ccc2O1 | inactive
12 | CC(C)NC(=O)N(C)C[C@H]1Oc2ccc(NC(=O)CCC(F)(F)F)cc2CC(=O)N([C@H](C)CO)C[C@H]1C | inactive
13 | C[C@@H]1CN([C@@H](C)CO)C(=O)c2cc(NC(=O)Nc3ccccc3)ccc2O[C@@H]1CN(C)C(=O)Nc1ccc(C(F)(F)F)cc1 | inactive
14 | C[C@H](CO)N1C[C@H](C)[C@@H](CN(C)Cc2ccc(C(F)(F)F)cc2)Oc2c(NS(=O)(=O)c3ccc(Cl)cc3)cccc2C1=O | inactive
15 | COCC#Cc1cnc2c(c1)C(=O)N([C@@H](C)CO)C[C@@H](C)[C@H](CN(C)C(=O)Nc1ccc(OC)cc1)O2 | inactive
16 | C[C@H](CO)N1C[C@H](C)[C@H](CN(C)Cc2ccc(Cl)c(Cl)c2)Oc2ccc(NC(=O)Cc3ccccc3)cc2CC1=O | inactive
17 | C[C@H](CO)N1C[C@H](C)[C@@H](CN(C)CC2CC2)OCCCC[C@H](C)Oc2ccc(NC(=O)Nc3ccc(C(F)(F)F)cc3)cc2C1=O | inactive
18 | C[C@H](CO)N1C[C@H](C)[C@@H](CN(C)Cc2ccc(C(F)(F)F)cc2)OCCCC[C@H](C)Oc2ccc(NC(=O)NC3CCCCC3)cc2C1=O | active
19 | CC1(C)C[C@H](c2nc(-c3ccccc3)cs2)CCS1 | active
20 | Cc1noc(C)c1NC(=O)Nc1ccc2c(c1)CC(=O)N([C@H](C)CO)C[C@@H](C)[C@@H](CN(C)Cc1ccc(C(F)(F)F)cc1)O2 | inactive
21 | Cc1noc(C)c1S(=O)(=O)Nc1ccc2c(c1)C(=O)N([C@H](C)CO)C[C@@H](C)[C@@H](CN(C)Cc1ccc3c(c1)OCO3)O2 | inactive
22 | Cc1ccc(S(=O)(=O)Nc2ccc3c(c2)C(=O)N([C@@H](C)CO)C[C@@H](C)[C@H](CN(C)C(=O)Nc2ccc4c(c2)OCO4)OCCCC[C@@H](C)O3)cc1 | inactive

Row | Structure (SMILES) | cytotoxicity call
23 | O=C1O[C@H](c2ccccc2)[C@H](c2ccccc2)N2[C@H]1[C@@H](C(=O)O)[C@]1(C(=O)Nc3ccc(Cl)cc31)[C@H]2c1ccc(F)cc1 | inactive
24 | O=C(O)C[C@@H]1C(=O)O[C@H]2[C@@H](OC(=O)c3cc(O)c(O)c(O)c3)[C@H](OC(=O)c3cc(O)c(O)c4c3[C@H]1[C@H](O)C(=O)O4)[C@H](OC(=O)c1cc(O)c(O)c(O)c1)O[C@@H]2COC(=O)c1cc(O)c(O)c(O)c1 | active
25 | C[C@@H]1CN([C@H](C)CO)C(=O)c2cccc(NC(=O)CCCCCC(=O)Nc3ccccc3N)c2O[C@@H]1CN(C)C(=O)Nc1ccc(C(F)(F)F)cc1 | inactive
26 | CCCSc1nc(N[C@@H]2C[C@H]2c2ccc(F)c(F)c2)c2nnn([C@@H]3C[C@H](OCCO)[C@@H](O)[C@H]3O)c2n1 | inactive
27 | C[C@@H]1CCCCO[C@@H](CN(C)Cc2ccccc2)[C@@H](C)CN([C@@H](C)CO)C(=O)c2cc(NS(=O)(=O)c3ccc(Cl)cc3)ccc2O1 | inactive
28 | C[C@H](CO)N1C[C@H](C)[C@@H](CN(C)C(=O)Nc2ccc(F)cc2)OCCCC[C@H](C)Oc2ccc(NC(=O)NC3CCCCC3)cc2C1=O | inactive
29 | C[C@H](CO)N1C[C@H](C)[C@@H](CN(C)C(=O)C2CCOCC2)Oc2cc(-c3ccc(C(=O)N(C)C)cc3)ccc2S1(=O)=O | inactive
30 | C=CCOc1nc(NCC)nc(N(C)C)n1 | inactive
31 | C[C@@H]1CN([C@H](C)CO)C(=O)c2cc(NC(=O)Nc3ccc(F)cc3)ccc2O[C@@H]1CN(C)Cc1ccc(Oc2ccccc2)cc1 | active
32 | Cc1ccc(S(=O)(=O)Nc2ccc3c(c2)CC(=O)N([C@@H](C)CO)C[C@H](C)[C@@H](CN(C)Cc2ccc(C(F)(F)F)cc2)O3)cc1 | active
33 | C[C@@H]1CN([C@H](C)CO)C(=O)Cc2cc(NC(=O)Nc3ccc(C(F)(F)F)cc3)ccc2O[C@@H]1CN(C)Cc1ccc(Cl)c(Cl)c1 | active
34 | COC(=O)CN(C)c1nnc(N)s1 | inactive
35 | C[C@@H]1CCCCO[C@H](CN(C)Cc2ccc(Cl)c(Cl)c2)[C@H](C)CN([C@@H](C)CO)C(=O)c2cc(NS(C)(=O)=O)ccc2O1 | active
36 | C[C@@H]1CCCCO[C@@H](CN(C)C(=O)Nc2ccccc2)[C@@H](C)CN([C@H](C)CO)C(=O)c2cc(NC(=O)Nc3ccc(C(F)(F)F)cc3)ccc2O1 | active
37 | C[C@@H]1CN([C@H](C)CO)S(=O)(=O)c2ccc(C#Cc3cccnc3)cc2O[C@H]1CN(C)C(=O)Nc1ccc2c(c1)OCO2 | inactive
38 | C[C@H]1CCCCO[C@@H](CN(C)CC2CC2)[C@@H](C)CN([C@@H](C)CO)C(=O)c2cc(NC(=O)Nc3ccc(F)cc3)ccc2O1 | inactive
39 | C[C@@H]1CN([C@H](C)CO)C(=O)c2cc(NS(=O)(=O)c3ccc(Cl)cc3)ccc2O[C@H]1CN(C)Cc1ccc(Cl)c(Cl)c1 | inactive
40 | O=C(O)c1n[nH]c2c1CCCC2 | inactive
41 | C[C@@H]1CN([C@H](C)CO)C(=O)c2cccc(NC(=O)C3CCOCC3)c2O[C@@H]1CN(C)Cc1ccc(C(=O)O)cc1 | inactive
42 | C[C@@H]1CN([C@@H](C)CO)C(=O)c2cc(NC(=O)Nc3cccc4ccccc34)ccc2O[C@@H]1CN(C)C(=O)Nc1ccccc1 | inactive
43 | CC(=O)c1ccn[nH]1 | inactive
44 | COc1ccc(CN(C)C[C@H]2OCCCC[C@@H](C)Oc3ccc(NC(=O)NC4CCCCC4)cc3C(=O)N([C@@H](C)CO)C[C@H]2C)cc1 | inactive
